Bioassay records as filed in PubChem BioAssay.
CYP2C19 activ – activators of human cytochrome P450 2C19; P33261; recombinant CYP2C19, luciferin-H EGE luminescence; active compounds read high; 0 = fully inhibited enzyme, 1 = untreated enzyme; activation factor at 5 µM; 96,000 tested, under 10 active; AID 1025;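 active = activation factor of at least 2 at 5 µM in the primary screen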;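 note: 0 = wells with 2.5 mM tranylcypromine and 1 = vehicle-only wells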
CYP2C19 inh – blocks human cytochrome P450 2C19; inhibition, % at 5 µM; AID 778; CYP2C19 Supersomes, luciferin-H EGE luminescence, 30 min; P33261; hit rate 21% among 96,000;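 active = CYP2C19 inhibition above a set limit at 5 µM in the primary screen, cut at about 50% in these data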;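 note: plate controls were negative control wells for no effect and 2.5 mM tranylcypromine positive control for full effect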
CYP2C9 inh – blocks human cytochrome P450 2C9. CYP2C9 Supersomes, luciferin-H conversion, luminescence. inhibition, % at 5 µM. hit rate 20% among 96,000. AID 777;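 active = blocking of liver enzyme CYP2C9 beyond about 50% at 5 µM, limit read from the data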
Cav32 inh – blocks human Cav3.2 T-type calcium channel; O95180; hit rate 4% among 100,000; Cav3.2-expressing cells, Fluo-4 calcium fluorescence FDSS; active compounds read low; AID 449739; B-score at 10 µM;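 active = single-dose well whose peak fluorescence ratio is a statistical outlier from its plate by either plate-standardised score or position-corrected B-score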
PTK2B oligo ant – antagonists of human Pyk2 oligomerization. Q293 cells, Pyk2 FERM NanoBiT luminescence; active compounds read low. AID 1347419. z-score (the deposit names both 25 µM and 10 µM). hit rate 0.83% among 99,000. Q14289;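 active = Z-score of -3 or lower, scaled per plate to the spread of control and sample wells; inactive = z-score above -3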;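 note: negative z-score means lost luminescence so less FERM oligomerization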
Target sequence (Q14289 whole entry, looked up): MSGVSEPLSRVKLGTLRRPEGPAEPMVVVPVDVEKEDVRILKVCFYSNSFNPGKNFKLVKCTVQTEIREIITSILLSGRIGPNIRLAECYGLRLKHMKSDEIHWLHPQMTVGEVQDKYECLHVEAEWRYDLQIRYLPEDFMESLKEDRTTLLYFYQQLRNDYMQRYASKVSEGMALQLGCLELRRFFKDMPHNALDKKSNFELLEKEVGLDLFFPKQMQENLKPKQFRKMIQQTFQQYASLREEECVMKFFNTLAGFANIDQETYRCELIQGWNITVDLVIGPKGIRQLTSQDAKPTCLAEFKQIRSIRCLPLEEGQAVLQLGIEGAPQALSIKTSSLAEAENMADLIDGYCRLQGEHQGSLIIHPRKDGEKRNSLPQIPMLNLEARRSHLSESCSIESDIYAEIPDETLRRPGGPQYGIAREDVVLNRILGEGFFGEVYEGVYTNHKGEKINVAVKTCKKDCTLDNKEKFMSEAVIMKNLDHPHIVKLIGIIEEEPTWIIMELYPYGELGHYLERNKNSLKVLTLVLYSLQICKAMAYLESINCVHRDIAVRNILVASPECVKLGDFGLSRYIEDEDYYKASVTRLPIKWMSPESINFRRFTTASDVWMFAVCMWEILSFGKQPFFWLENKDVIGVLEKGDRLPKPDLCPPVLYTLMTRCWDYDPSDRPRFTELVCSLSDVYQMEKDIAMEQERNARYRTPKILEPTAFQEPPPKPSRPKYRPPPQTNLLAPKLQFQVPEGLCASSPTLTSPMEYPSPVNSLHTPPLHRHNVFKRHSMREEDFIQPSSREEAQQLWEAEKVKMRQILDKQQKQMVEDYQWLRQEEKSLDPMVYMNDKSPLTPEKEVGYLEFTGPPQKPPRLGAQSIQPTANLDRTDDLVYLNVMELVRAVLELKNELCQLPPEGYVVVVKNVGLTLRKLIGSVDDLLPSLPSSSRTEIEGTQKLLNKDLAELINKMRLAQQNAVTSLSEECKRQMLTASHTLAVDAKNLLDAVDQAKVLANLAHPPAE
CYP2C9 activ – increases human cytochrome P450 2C9 activity; P11712; recombinant CYP2C9, luciferin-H conversion, luminescence; active compounds read high; factor 1 = untreated enzyme, 0 = blocked; activation factor at 5 µM; hit rate 1.4% among 96,000;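 active = activation factor of 2 or more for CYP2C9 at a 5 µM dose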;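 note: 0 = sulfaphenazole-blocked wells and 1 = vehicle-only wells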
* hit, by the source's call; . = no result shown. Hits are enriched below; roughly 27% of the tested compounds scored in any of these assays.

SMILES | CYP2C19 activ | CYP2C19 inh | CYP2C9 inh | Cav32 inh | PTK2B oligo ant | CYP2C9 activ
O=C(CCC(=O)N(CC(=O)NC1CCCCC1)c1ccc2c(c1)OCO2)Nc1ccccn1 | 0.6 | 39 | 44 | -5.7* | -0.23 | 0.6
CC(=O)NCCC(=O)Nc1ccc(C)c(F)c1 | 0.9 | 10 | 10 | 0.59 | -0.48 | 0.9
Brc1ccc(-n2cccc2/C=N/n2cnnc2)cc1 | 0.3 | 74* | 53* | 0.076 | 0.54 | 0.5
CCOC(=O)c1ncn2c1C(=O)OC2(C)C | 0.9 | 12 | 9 | 0.0045 | 0.14 | 0.9
COc1ccccc1S(=O)(=O)Cc1ccc(C(=O)NCCN(C)C)o1 | . | . | . | 0.08 | . | .
O=S(=O)(NCCc1cn2ccccc2n1)c1ccc2c(c1)CCCC2 | . | . | . | 1.3 | . | .
CN(C)c1ccc(CNC(=O)CN(C)S(=O)(=O)c2cccc3cccnc23)cc1 | 0.3 | 70* | 44 | -0.46 | . | 0.6
CC(=O)c1cccc(OCC(=O)c2cc(C)n(-c3cc(C)on3)c2C)c1 | 0.1 | 86* | 78* | -0.75 | 0.43 | 0.2
O=C(NCc1ccccc1)C(c1ccccc1)N(Cc1cccs1)C(=O)c1cnccn1 (stereo not drawn) | 0.4 | 62* | 25 | -0.54 | -1.9 | 0.7
Cc1ccc2nsnc2c1S(=O)(=O)N(Cc1ccco1)Cc1cc2ccc(C)c(C)c2[nH]c1=O | 1 | 2 | 8 | 0.017 | 1.4 | 0.9
Cc1ccc(N2C(=O)CC(Nc3ccccc3)C2=O)cc1 (stereo not drawn) | 0.5 | 53* | 9 | 0.84 | 0.3 | 0.9
CCOC(=O)c1[nH]c(C)c(C(=O)c2cc(F)ccc2F)c1C | 0.1 | 95* | 93* | . | -1.3 | 0.1
COc1ccc(CC(=O)Nc2cccc(-c3nnc(-c4ccccc4)o3)c2)cc1OC | 0.2 | 85* | 78* | 0.54 | -3.6* | 0.2
Cc1ccc2nsnc2c1S(=O)(=O)N1CCOCC1 | 0.8 | 15 | 0 | 0.43 | 0.22 | 1
O=C(NCCSCc1ccc(Cl)cc1Cl)c1ccc(CN2CCOCC2)cc1 | 0.5 | 49 | 81* | -4.3* | 0.04 | 0.2
CCn1c(CC(=O)Nc2ccc(C)cc2)nnc1SCC(=O)NCc1ccccc1 | 1 | 4 | 21 | 0.2 | -0.45 | 0.8
Cc1ccc(S(=O)(=O)N2CCCC(C(=O)NCc3cccnc3)C2)cc1Cl (stereo not drawn) | 0.1 | 86* | 23 | -0.0044 | 1.7 | 0.8
O=C(NCc1ccccc1)C1=C[C@H](c2ccc(Br)cc2)C[C@H](OCCCCO)O1 | . | . | . | -0.41 | . | .
CC(C)(C)c1ccc(C(=O)NNC(=O)c2ccccc2Br)cc1 | 1.1 | -10 | -5 | -0.036 | 0.33 | 1.1
COC(=O)c1sc(NC(=O)CSc2nc3cccnc3n2C2CCCCC2)nc1C | 0.3 | 73* | 84* | -2.7 | 0.11 | 0.2
CC(C)c1nc(SCC(=O)c2ccccc2)c2c(=O)n(C)c(=O)n(C)c2n1 | 1 | -2 | 9 | 0.078 | . | 0.9
Cc1occc1-c1nnc(SCC(=O)NC(=O)NC(C)C)n1N | 1 | 1 | -6 | 0.14 | 0.89 | 1.1
Cc1cccc(NC(=O)CSc2nc3ccccc3o2)c1 | 0.3 | 69* | -15 | -6.9* | 2.1 | 1.1
CCOc1ccc(N2C(=O)CC(NCCc3ccncc3)C2=O)cc1 (stereo not drawn) | 0.5 | 52* | 35 | 0.055 | 0.05 | 0.6
O=C(NCc1cccs1)C1CCCN(c2nc3ccccc3o2)C1 (stereo not drawn) | 0.6 | 39 | 13 | 0.26 | -0.07 | 0.9
SMILES | CYP2C19 activ | CYP2C19 inh | CYP2C9 inh | Cav32 inh | PTK2B oligo ant | CYP2C9 activ
COc1ccc(N(C(=O)c2cnccn2)C(C(=O)NC2CCCCC2)c2ccc(Cl)cc2)cc1 (stereo not drawn) | . | . | . | -0.2 | -0.37 | .
CC1(C)Cc2cccc(OCC(=O)Nc3cccnc3Cl)c2O1 | 0 | 98* | -116 | -0.24 | -0.34 | 2.2*
CSc1ccc(-c2nnn(Cc3ccc(Br)cc3)n2)cc1 | 0.2 | 75* | 30 | -2 | -0.12 | 0.7
COc1ccc(S(=O)(=O)NNC(=O)c2cc3cc4ccccc4nc3s2)cc1 | 1.1 | -13 | -8 | -1.5 | -0.09 | 1.1
COc1ccc2c(c1)c1ncn(CCCN3CCOCC3)c(=O)c1n2C | 0.7 | 27 | 11 | -0.058 | 0.01 | 0.9
Cc1cccc(N2CCN(C(=O)Cn3c(=O)[nH]c4ccsc4c3=O)CC2C)c1 (stereo not drawn) | 0.4 | 59* | 37 | 0.17 | -0.33 | 0.6
CCOC(=O)c1c(NC(=O)C2c3ccccc3Oc3ccccc32)sc(C(=O)N(CC)CC)c1C | 0.6 | 39 | 98* | -0.052 | -1.1 | 0
Cc1ccc(CONC(=O)/N=C/N(C)C)cc1 | 0.8 | 16 | 12 | 0.68 | 1.3 | 0.9
COc1ccc(NC(=O)c2ccco2)c([N+](=O)[O-])c1 | . | . | . | . | 0.13 | .
CCOC(=O)C1CCN(S(=O)(=O)C(F)(F)c2nc3ccccc3s2)CC1 | 0 | 95* | 65* | -3.3 | 0.61 | 0.4
CC(C)NC(=O)CSc1nnc(-c2ccc(S(=O)(=O)N3CCCC3)cc2)n1CC1CCCO1 (stereo not drawn) | 1 | 0 | 4 | 1.1 | 0.26 | 1
CCOC(=O)C1=C(C)NC(C)=C(C(=O)OCC)C1 | 0.7 | 28 | 11 | -0.26 | 0.29 | 0.9
CCOC(=O)c1c(C)[nH]c(C)c1C(=O)CN1C(=O)NC2(CCC(C)CC2)C1=O (stereo not drawn) | 0.5 | 50 | -39 | -0.094 | -0.37 | 1.4
Cc1cccc(C)c1NC(=O)CC(NCCc1ccccc1)C(=O)O (stereo not drawn) | . | . | . | . | 0.43 | .
N=c1ccn(Cc2ccccc2Cl)cc1 | 1.1 | -6 | 31 | 0.64 | 0.51 | 0.7
CCOC(=O)CSc1nc2ccc(Nc3nc(N4CCOCC4)nc(N4CCOCC4)n3)cc2s1 | . | . | . | 1.7 | -0.14 | .
c1ccc2c(CSCCc3ccncc3)cccc2c1 | 0 | 97* | 94* | -1.2 | -0.59 | 0.1
O=C(O)CCCC(=O)Nc1ccccc1C(=O)N1CCCC1 | 1.1 | -12 | 0 | -0.11 | -0.07 | 1
CC(C)Sc1nc2sc3c(c2c2nnc(SCC(=O)NCc4ccco4)n12)CCCC3 | 0.2 | 77* | 94* | 0.62 | -1.8 | 0.1
CC(CN1CCCCC1)OC(=O)C(C)(c1ccccc1)c1ccccc1 (stereo not drawn) | 0.5 | 54* | 68* | -0.26 | -0.41 | 0.3
COc1ccccc1Nc1nc2ccccc2n1C | . | . | . | 0.23 | . | .
COc1c2c(nc3occc13)C(CCC(C)(C)O)(OC)C(O)CC2 (stereo not drawn) | 0.4 | 56* | 54* | -1 | -0.43 | 0.5
CC1=C(C#N)C(c2cn(-c3ccccc3)nc2-c2cccs2)C(C#N)=C(C)N1 | 0.3 | 74* | 75* | -1.6 | -2.4 | 0.2
O=C(NCc1ccco1)c1ccccc1NS(=O)(=O)c1ccc(Cl)s1 | 1.2 | -17 | 97* | -7.4* | -0.97 | 0
O=C1CN(C(=O)c2cc(Br)c(Br)s2)c2ccccc2N1 | 1 | -1 | 46 | -5.6* | -2.9 | 0.5
CCOC(=O)c1ccccc1NC(=O)CCNC(=O)Cn1cnc2ccccc2c1=O | 1 | -3 | 52* | 0.022 | 0.19 | 0.5
Cc1nc2cc(-c3cccc(F)c3)nn2c(N2CCN(C(=O)c3ccco3)CC2)c1C | 0.9 | 7 | 4 | . | 0.61 | 1
CC1(C)CC(=O)c2sc(NC(=O)c3cccs3)nc2C1 | . | . | . | -0.74 | 0.22 | .
